PMP22 txn: Cell-based coincidence reporter assay to measure PMP22 gene transcription in S16 Pmp22-F2sN cells - Primary screen. Potency, µM (series often up to 57.5 µM), for inactives: at the highest dose activity change, negative = inhibition, actives largely listed as inhibitors. 43,000 compounds, 2% hits. S16 Pmp22-F2sN Schwann cells, FLuc/NLuc coincidence luminescence, 24 h; active = clear falling dose curves in both reporters; inconclusive = both reporters move, but less clearly or upward; inactive = either reporter flat; the % is the NLuc reporter signal; also: potency is read from the fitted curve at half-maximal effect; % is scaled to controls: 0 for no effect and ±100 for the full control effect
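qHTS, 1536-well. Cells seeded, compounds added by pin tool, 24 h 37C. Nano-Glo reagent 1 (lysis/FLuc), 10 min RT, read; Stop&Glo, 10 min RT, read NLuc.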
S16 F2sN tox: Cell viability qHTS assay in S16 Pmp22-F2sN cells | S16 Pmp22-F2sN Schwann cells viability, CellTiter-Glo, 24 h | Potency, µM (series often up to 57.5 µM), without a hit: at the highest dose activity change, negative = cytotoxicity, hits mostly cytotoxic | 43,000 compounds, 0.48% hits; also: potency is read from the fitted curve at half-maximal effect; % is scaled to controls: 0 for no effect and ±100 for the full control effect; nearly all actives have a fitted effect of over 65% in size
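Used to flag compounds lowering reporter output through toxicity, this quantitative HTS measures ATP-based CellTiter-Glo luminescence in S16 Pmp22-F2sN Schwann cells after 24 h compound exposure at 37C.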
GALK inh: qHTS Assay for Inhibitors of Human Galactokinase (GALK): NCGC Sytravon Library Screen; 44,000 tested, under 10 active; Potency, µM (series often up to 57.5 µM), for the others: top-dose activity, negative = inhibition, most hits filed as inhibitors; recombinant GALK, Kinase-Glo ATP luminescence, 1 h;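 also: plate controls were full GALK reaction for no effect and reaction lacking GALK for full effect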
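Compounds were pinned into ATP buffer, then GALK-galactose mix was added (final 5 nM enzyme, 35 uM ATP, 100 uM galactose, pH 8.0). After 1 h at room temperature, Kinase-Glo Plus was added and luminescence read.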
PTAP-TSG101 blk: qHTS Validation Assay for Inhibitors of HIV-1 Budding by Blocking the Interaction of PTAP/TSG101: Sytravon Library Screen; 44,000 tested, under 10 active; Fluorescence polarization, FITC-PTAP peptide/Tsg101, 20 min; Potency, µM (doses to about 115 µM), actives largely listed as inhibitors; Tumor susceptibility gene 101 protein (Homo sapiens), Q99816; AID 1347069, 2019; also: potency is read from the fitted curve at half-maximal effect; 0% is about no effect
Target sequence (Q99816 whole entry, looked up): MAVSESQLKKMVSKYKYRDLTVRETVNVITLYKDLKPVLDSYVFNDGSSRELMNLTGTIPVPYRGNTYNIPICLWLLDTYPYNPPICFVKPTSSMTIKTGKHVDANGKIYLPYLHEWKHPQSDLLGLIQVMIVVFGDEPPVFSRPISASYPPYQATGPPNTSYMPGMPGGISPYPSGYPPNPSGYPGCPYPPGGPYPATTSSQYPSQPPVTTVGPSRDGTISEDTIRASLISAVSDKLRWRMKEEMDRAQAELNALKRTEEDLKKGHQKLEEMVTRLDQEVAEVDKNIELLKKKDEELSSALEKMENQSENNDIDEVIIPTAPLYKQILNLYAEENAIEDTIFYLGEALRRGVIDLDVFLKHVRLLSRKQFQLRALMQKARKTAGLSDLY
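Read-out is FITC fluorescence polarization. Compounds were added to Tsg101 binding domain (10 uM final), then FITC-PTAP peptide (50 nM final), 20 min at r.t. Total S+P intensity flags fluorescent compounds.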
pS6 MEF inh: Acumen qHTS Assay for Inhibitors of the mTORC1 Signaling Pathway in MEF (Tsc2-/-, p53-/-) Cells: Sytravon; Tsc2-/- p53-/- MEF, phospho-rpS6 immunofluorescence/PI, 24 h; Potency, µM (top dose mostly 38.3 µM), for inactives: at the highest dose activity change, negative = inhibition, actives largely listed as inhibitors; 44,000 compounds, 0.78% hits; AID 493208, 2011;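 also: potency is read from the fitted curve at half-maximal effect; plate controls were DMSO for no effect and rapamycin for full effect; nearly all actives have a fitted effect of over 50% in size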
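Readout is phospho-S6 Alexa 488 signal normalized to PI per well, reported as % active cells with thresholds set from rapamycin (7.5 nM) and DMSO controls. Cells: Tsc2-/-, p53-/- MEFs, 24 hrs compound at 37 C; PI cell number serves as viability.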
NLuc sat counter: Biochemical NLuc saturation counterscreen for small molecule modulators of PMP22 gene expression - Nano-Glo assay. shares compounds with PMP22 txn. Secreted NLuc enzyme (filtered S16 cell medium), Nano-Glo luminescence. Potency, µM (titrated, usually from 57.5 µM), inactives show top-dose activity change, negative = inhibition, actives largely listed as inhibitors. 690 compounds, 4% hits; also: potency is read from the fitted curve at half-maximal effect; % is scaled to controls: 0 for no effect and ±100 for the full control effect
NLuc Km counter: Biochemical coelenterazine-based NLuc counterscreen for small molecule modulators of PMP22 gene expression - Km assay; shares compounds with PMP22 txn; secreted NLuc enzyme, coelenterazine luminescence, Km conditions; Potency, µM (series often up to 57.5 µM), without a hit: at the highest dose activity change, negative = inhibition, most hits filed as inhibitors; 690 compounds, 5% hits; AID 1508639, 2021; also: potency is read from the fitted curve at half-maximal effect; % is scaled to controls: 0 for no effect and ±100 for the full control effect
FLuc ctr PMP22: Biochemical FLuc counterscreen for small molecule modulators of PMP22 gene expression. shares compounds with PMP22 txn. purified P. pyralis FLuc, luminescence, 10 min. Potency, µM (highest dose often 57.5 µM), without a hit: top-dose activity, negative = inhibition, most hits filed as inhibitors. 690 tested, under 10 active; also: % of control where 0% means no effect
S16 viab conf: Cell viability qHTS assay in S16 Pmp22-F2sN cells - Confirmatory screen. shares compounds with PMP22 txn. Potency, µM (highest dose often 57.5 µM), without a hit: top-dose activity change, negative = viability loss, hits mostly cytotoxic. 690 compounds, 7% hits. S16 Schwann cells viability, CellTiter-Glo ATP luminescence, 24 h. AID 1508641, 2021; also: potency is read from the fitted curve at half-maximal effect; % is scaled to controls: 0 for no effect and ±100 for the full control effect
PMP22 txn cnf: Cell-based coincidence reporter assay to measure PMP22 gene transcription in S16 Pmp22-F2sN cells - Confirmatory screen. shares compounds with PMP22 txn. S16 Schwann cells Pmp22-F2sN, dual luciferase, 24 h. Potency, µM (doses to about 57.5 µM), without a hit: at the highest dose activity change, negative = inhibition, most hits filed as inhibitors. 690 compounds, 22% hits; active = clear falling dose curves in both reporters; inconclusive = both reporters move, but less clearly or upward; inactive = either reporter flat; the % is the FLuc reporter signal; also: potency is read from the fitted curve at half-maximal effect
PMP22 prot conf: Cell-based HiBiT reporter assay to measure PMP22 protein expression in S16 Pmp22-HiBiT cells - Confirmatory screen; shares compounds with PMP22 txn; S16 Schwann cells Pmp22-HiBiT, luminescence, 48 h; Potency, µM (top dose mostly 27.9 µM), for the others: at the top dose activity change, negative = inhibition, most hits filed as inhibitors; 95 tested, under 10 active; AID 1508647, 2021
Target sequence (P25094 whole entry, looked up): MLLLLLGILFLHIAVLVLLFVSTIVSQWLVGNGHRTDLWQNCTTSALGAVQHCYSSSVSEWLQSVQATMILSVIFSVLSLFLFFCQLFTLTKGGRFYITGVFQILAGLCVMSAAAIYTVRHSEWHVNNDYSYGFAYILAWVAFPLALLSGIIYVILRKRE
Active calls of the source: *; i = inactive; ? = inconclusive; . = no result given. An excerpt weighted towards active compounds, which were near 2.8% of everything screened. Unless noted, calls follow the shape of the dose curve; as a rule, active = well fitted curve in the direction sought with a large enough effect; inconclusive = small, poorly fitted or top-dose-only effect, or another doubt; inactive = no such curve, though single readings can be large; an effect the other way counts as inactive or inconclusive.

SMILES | PMP22 txn | S16 F2sN tox | GALK inh | PTAP-TSG101 blk | pS6 MEF inh | NLuc sat counter | NLuc Km counter | FLuc ctr PMP22 | S16 viab conf | PMP22 txn cnf | others
O=C(Cc1ccc(Cl)cc1)Nc1ccc2oc(-c3ccc(F)cc3)nc2c1 | -23% | 17% | -3% | i | -22% | . | . | . | . | .
CCCS(=O)(=O)c1ncc(Cl)c(C(=O)Nc2c(C(=O)Nc3ccccc3)oc3ccccc23)n1 | 7.1µM* | ? | 1% | i | 2.1µM* | -13% | 1.4µM* | 6% | 17µM* | 8.2µM*
CCCCCn1cc2c(c1-c1ccccc1Br)c(=O)n(C)c(=O)n2C | -18% | ? | 0% | i | 0% | . | . | . | . | .
O=C(Cn1c(SCc2cccc(F)c2)nc2cccnc21)Nc1ccc(F)c(Cl)c1 | -60% | -1% | 1% | i | -4% | . | . | . | . | .
CCCCn1cc2c(c1-c1ccccc1Br)c(=O)n(C)c(=O)n2C | 15µM* | 4% | -4% | i | -4% | ? | -15% | -1% | 0% | -41%
CCCCN(CC)CCCNC(=O)c1cc2c(=O)oc3ccc(C)cc3c2s1 | ? | 6% | 1% | i | -2% | . | . | . | . | .
CCCCNc1oc(-c2ccc(COc3ccc(OC)cc3)o2)nc1C#N | -26% | -2% | -5% | i | -8% | . | . | . | . | .
O=C(NCCCN1CCN(c2ccccc2)CC1)c1ccc2nc(Cc3ccccc3)oc2c1 | ? | ? | -2% | i | 0% | . | . | . | . | .
COc1ccc(C(=O)Nc2cc(C(F)(F)F)ccc2N2CCN(c3ccccc3)CC2)cc1OC | -15% | 7% | 2% | i | 4% | . | . | . | . | .
CCN(C(=O)CN(C)S(=O)(=O)c1ccc2c(c1)n(C)c(=O)c(=O)n2C)c1cccc(C)c1 | 6.5µM* | -17% | -3% | i | -23% | -14% | 5% | -7% | 13% | -4%
COc1ccc(S(=O)(=O)NCC(c2cccs2)S(=O)(=O)c2ccccc2)cc1OC (configuration not stated) | ? | ? | -5% | i | -1% | . | . | . | . | .
COc1ccc(C)cc1NC(=O)c1cc(S(=O)(=O)N2CCN(c3cccc(C)c3C)CC2)ccc1F | ? | -10% | 0% | i | ? | -2% | 5% | -3% | -4% | 7%
Cc1ccc(CNC(=O)c2ccc(CS(=O)(=O)Cc3ccc(F)cc3)o2)cc1 | -34% | -2% | -2% | i | -9% | . | . | . | . | .
CCN(Cc1ccccc1)C(=O)c1nn(-c2ccc(OC)cc2)c(=O)c2c1c1ccccc1n2C | 19µM* | ? | -1% | i | 1% | -18% | -4% | 3% | 21% | -42%
CCOc1ccccc1NC(=O)c1sc2nc(C)cc(C)c2c1N | ? | -2% | 2% | i | 3% | . | . | . | . | .
CCSc1nnc2c(n1)OC(c1ccc(C)cc1)N(C(C)=O)c1ccccc1-2 (configuration not stated) | ? | -25% | ? | i | -2% | ? | -17% | 5% | -4% | -7%
O=C(CCOc1ccccc1)N(Cc1cccnc1)c1nc2ccc(F)cc2s1 | 13µM* | 25µM* | 0% | i | -8% | ? | ? | -15% | -6% | -12%
Clc1ccc(-c2nnn3c2nc(NCc2ccc4c(c2)OCO4)c2ccccc23)cc1 | ? | 9% | -8% | i | -7% | . | . | . | . | .
COc1cc(C(=O)CC2(O)C(=O)N(Cc3ccccc3Cl)c3ccccc32)cc(OC)c1OC (configuration not stated) | 11µM* | -6% | 7% | i | 4.1µM* | -11% | -2% | 8% | -3% | ?
CCOc1cc(-c2nnc(SCC(=O)NCc3ccccc3)nc2-c2ccc(OC)c(OCC)c2)ccc1OC | 8.9µM* | 7% | -1% | i | -14% | ? | ? | 0% | 5% | ?
COc1cc2ccccc2cc1C(=O)Nc1ccc2oc(-c3cccc(Cl)c3Cl)nc2c1 | 4.2µM* | ? | 0% | i | ? | -10% | 1% | -28% | 27µM* | 12µM*
O=C(NCCCN1CCN(c2ccc(F)cc2)CC1)c1ccc2nc(Cc3ccccc3)oc2c1 | 16µM* | -10% | -1% | i | -4% | -18% | 3% | 0% | -13% | ?
CC1CCN(C(=O)CCS(=O)(=O)c2cc3c(cc2Cl)NC(=O)CO3)CC1 | -55% | 13% | 4% | i | -5% | -12% | 3% | -17% | -6% | -27%
COc1ccc(CNC(=O)c2nc(SCc3ccc(C)cc3)ncc2Cl)cc1 | ? | -2% | 1% | i | -2% | . | . | . | . | .

Assay outcomes: PubChem, National Center for Advancing Translational Sciences (NCATS)
